From the supplement of paper PMC13380429

System: Vero E6 infected with SARS-CoV-2
Assay: inhibition of SARS-CoV-2 cytopathic effect; higher = more antiviral protection, active = above 15
Settings: 48 h

Measured: inhibition of SARS-CoV-2 cytopathic effect

CC(C)C(=O)SCCCCC[C@H](NC(=O)OC(C)(C)C)C(=O)NC12CC3CC(CC(C3)C1)C2
inactive: 1 nM -5.42% | 8.33 nM -0.36% | 100 nM -0.22% | 833.33 nM 2.47% | 10000 nM -6.65%

CC(CNC(=O)c1cccnc1)NC(=O)c1cccnc1 (stereo not given) [nicaraven]
inactive: 1 nM 0.7% | 8.33 nM -0.11% | 100 nM -1.71% | 833.33 nM 0.88% | 10000 nM -0.45%

Cc1ccc(N(CC2=NCCN2)c2cccc(O)c2)cc1 [phentolamine]
inactive: 1 nM -1.41% | 8.33 nM 0.07% | 100 nM -0.25% | 833.33 nM 1.86% | 10000 nM -4.23%

OC(c1ccccc1)(c1ccccc1)C12CC[N+](CCOCc3ccccc3)(CC1)CC2 [umeclidinium]
inactive: 1 nM -0.48% | 8.33 nM 1.77% | 100 nM 0.73% | 833.33 nM 1.46% | 10000 nM 1.64%

Cc1cc(NC(=O)NCCN2CCC(O)(Cc3ccccc3)CC2)c2ccccc2n1 [palosuran]
inactive: 1 nM -0.45% | 8.33 nM 0.24% | 100 nM 0.95% | 833.33 nM 2.2% | 10000 nM 1.86%

CCCC[C@H]1C(=O)N(c2ccccc2)N(c2ccc(O)cc2)C1=O [oxyphenbutazone]
inactive: 1 nM 0.53% | 8.33 nM 1.14% | 100 nM 1.48% | 833.33 nM 3.6% | 10000 nM 10.9%

COc1ccc(-c2nc3cc(C4=NNC(=O)CC4C)ccc3[nH]2)cc1 (stereo not given) [pimobendan]
inactive: 1 nM 2.75% | 8.33 nM -1.84% | 100 nM -1.74% | 833.33 nM -1.51% | 10000 nM -0.67%
